For 9 molecules, growth inhibition results are on record in PubChem BioAssay (NCI).

Each structure is given as a SMILES string. “And” between values parts separate entries of the source, which are not always exact repeats. Identical values can stand only once. This is part of a sample that, as a whole, favours compounds with a hit. Of some 79,000 tested, about 15% had one in any assay. Some structures have more than one record in an assay (separate samples or runs), and their calls can disagree. The source made the active and inactive calls. Rule as the data show it: active = growth inhibition above about 70%; inactive = the rest.

Test [1] in a line: NCI Yeast Anticancer Drug Screen. Data for the rad50 strain (AID 155).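 Also: 0% = growth of vehicle-only cultures of the same strain.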 The settings on record: S. cerevisiae rad50 strain growth inhibition, stronger effect = higher value. Summed up:
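Cells are treated with compound, grown, and their growth is then scored against vehicle-only cultures of the same repair-deficient yeast strain.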

Test [2] can be described thus: NCI Yeast Anticancer Drug Screen. Data for the mec2-1 strain (AID 157). The settings on record: S. cerevisiae mec2-1 strain, stronger effect = higher value. Summed up:
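Mutant yeast (mec2-1) grown with compound; growth inhibition relative to vehicle control reported.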

Test [3] can be described thus: NCI Yeast Anticancer Drug Screen. Data for the sgs1 mgt1 strain (AID 161).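 Also: 0% = growth of cultures given vehicle only.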 Particulars: S. cerevisiae sgs1 mgt1 strain, stronger effect = higher value. Summed up: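 Percent growth inhibition was derived by comparing compound-exposed mutant yeast with vehicle-exposed cultures. The strain carries alterations in DNA damage repair.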
A short description of test [4]: NCI Yeast Anticancer Drug Screen. Data for the cln2 rad14 strain (AID 165).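 Also: 0% = growth equal to vehicle treated cultures.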 Particulars: S. cerevisiae cln2 rad14 strain, stronger effect = higher value. Summed up: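 Readout is yeast growth inhibition versus vehicle-treated controls, using a strain with cln2 and rad14 alterations exposed to compound.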
A short description of test [5]: NCI Yeast Anticancer Drug Screen. Data for the bub3 strain (AID 167). Particulars: S. cerevisiae bub3 mutant strain, stronger effect = higher value. Summed up: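 Part of a panel of yeast mutants defective in DNA damage repair or cell cycle regulation. Each strain is grown with compound, and inhibition is calculated relative to solvent-treated cultures.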
Test [6] is described as follows: NCI Yeast Anticancer Drug Screen. Data for the mlh1 rad18 strain (AID 175). The settings on record: S. cerevisiae mlh1 rad18 strain growth inhibition, stronger effect = higher value. Summed up:
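Genetically defined yeast (DNA repair-deficient) exposed to compounds; growth inhibition determined relative to vehicle.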

The mark [7] stands for this setting: at 5.0 µM (retest, dose inferred, filed as 0.5).
[8] abbreviates: at 50.0 µM (retest, dose inferred, filed as 5.0).

For the molecule `CC1CCC2(NC1)OC1CC3C4CC=C5CC(O)CCC5(C)C4CCC3(C)C1C2C` (configuration not stated), the growth inhibition in test [1] (setting [7]) was 78% (active) and -4% (inactive); in test [1] (setting [8]), 98% (active) and 99% (active); in test [1] (at 50.0 µM), 90.8% (active) and 98.2% (active); in test [2] (setting [7]), 56% (inactive) and 13% (inactive); in test [2] (setting [8]), 99% (active) and 98% (active); in test [2] (at 50.0 µM), 93% (active) and 99.3% (active). Further, the growth inhibition in test [3] (setting [7]) was 92% (active) and -3% (inactive); in test [3] (setting [8]), 99% (active); in test [3] (at 50.0 µM), 91.8% (active) and 99% (active); in test [4] (setting [7]), 72% (active) and -17% (inactive); in test [4] (setting [8]), 99% (active) and 98% (active); in test [4] (at 50.0 µM), 87.5% (active) and 98.5% (active). In addition, the growth inhibition in test [5] (setting [7]) is 93% (active) and 39% (inactive); in test [5] (setting [8]), 99% (active); in test [5] (at 50.0 µM) it was 90.2% (active) and 99.1% (active); in test [6] (setting [7]) it was 77% (active) and 4% (inactive); in test [6] (setting [8]) it was 98% (active) and 99% (active); in test [6] (at 50.0 µM) it was 89% (active) and 98.8% (active).

On to `O=c1[nH]cnc2[nH]cc(CN3CCCCC3)c12`, for which the growth inhibition in test [1] (setting [7]) is 7% (inactive); in test [1] (setting [8]) it was 21% (inactive); in test [1] (at 50.0 µM) it was 17.8% (inactive); in test [2] (setting [7]), -7% (inactive); in test [2] (setting [8]) it was 2% (inactive); in test [2] (at 50.0 µM) it was 13.2% (inactive). For the same molecule, the growth inhibition in test [3] (setting [7]) was -1% (inactive); in test [3] (setting [8]), 29% (inactive); in test [3] (at 50.0 µM), -1.4% (inactive); in test [4] (setting [7]), -32% (inactive); in test [4] (setting [8]), 0% (inactive); in test [4] (at 50.0 µM), 33.2% (inactive). In addition, the growth inhibition in test [5] (setting [7]) is 12% (inactive); in test [5] (setting [8]) it was -1% (inactive); in test [5] (at 50.0 µM), -54.8% (inactive); in test [6] (setting [7]) it was 3% (inactive); in test [6] (setting [8]), 8% (inactive); in test [6] (at 50.0 µM) it was 9.4% (inactive).

Regarding `C=C(C)C1(CCCC)C(=O)NC(=S)NC1=O`, the growth inhibition is 0% (inactive) in test [1] (setting [7]); 60% (inactive) in test [1] (setting [8]); 29.9% (inactive) in test [1] (at 50.0 µM); -18% (inactive) in test [2] (setting [7]); 49% (inactive) in test [2] (setting [8]); 11.8% (inactive) in test [2] (at 50.0 µM). Besides, the growth inhibition in test [3] (setting [7]) is -14% (inactive); in test [3] (setting [8]), 61% (inactive); in test [3] (at 50.0 µM), 34.8% (inactive); in test [4] (setting [7]), -18% (inactive); in test [4] (setting [8]), 51% (inactive); in test [4] (at 50.0 µM) it was -28.1% (inactive). Besides, the growth inhibition in test [5] (setting [7]) is -7% (inactive); in test [5] (setting [8]) it was 45% (inactive); in test [5] (at 50.0 µM) it was 39% (inactive); in test [6] (setting [7]), -2% (inactive); in test [6] (setting [8]), 85% (active); in test [6] (at 50.0 µM), 40% (inactive).

For the molecule `CC(=O)C1CCC2C3CCC4=CC(=[N+]5CCCCC5)CCC4(C)C3CCC12C` (configuration not stated), the growth inhibition was 98% (active) in test [1] (setting [7]); 74% (active) in test [1] (setting [8]); 95.4% (active) in test [1] (at 50.0 µM); 100% (active) in test [2] (setting [7]); 95% (active) in test [2] (setting [8]); 96.4% (active) in test [2] (at 50.0 µM). For the same molecule, the growth inhibition is 97% (active) in test [3] (setting [7]); 95% (active) in test [3] (setting [8]); 97.5% (active) in test [3] (at 50.0 µM); 99% (active) in test [4] (setting [7]); 87% (active) in test [4] (setting [8]); 91.7% (active) in test [4] (at 50.0 µM). Also, the growth inhibition in test [5] (setting [7]) is 99% (active); in test [5] (setting [8]), 93% (active); in test [5] (at 50.0 µM), 93.5% (active); in test [6] (setting [7]), 99% (active); in test [6] (setting [8]) it was 92% (active); in test [6] (at 50.0 µM) it was 95.8% (active).

For the molecule `O=c1oc2ccccc2c(O)c1C1c2c(c3ccccc3oc2=O)Oc2c1c(=O)oc1ccccc21`, the growth inhibition in test [1] (setting [7]) is 9% (inactive); in test [1] (setting [8]) it was 96% (active); in test [1] (at 50.0 µM), 85% (active); in test [2] (setting [7]) it was 2% (inactive); in test [2] (setting [8]), 97% (active); in test [2] (at 50.0 µM) it was 91.2% (active). Further, the growth inhibition is 2% (inactive) in test [3] (setting [7]); 97% (active) in test [3] (setting [8]); 88.5% (active) in test [3] (at 50.0 µM); 12% (inactive) in test [4] (setting [7]); 97% (active) in test [4] (setting [8]); 87.3% (active) in test [4] (at 50.0 µM). The growth inhibition is 9% (inactive) in test [5] (setting [7]); 97% (active) in test [5] (setting [8]); 84.9% (active) in test [5] (at 50.0 µM); 10% (inactive) in test [6] (setting [7]); 97% (active) in test [6] (setting [8]); 92% (active) in test [6] (at 50.0 µM).

In the case of `CC(=O)O.[Au].c1ccc([PH+](c2ccccc2)c2ccccc2)cc1`, the growth inhibition was 99% (active) in test [1] (setting [7]); 98% (active) in test [1] (setting [8]); 98.2% (active) in test [1] (at 50.0 µM); 98% (active) in test [2] (setting [7]); 98% (active) in test [2] (setting [8]); 98.2% (active) in test [2] (at 50.0 µM). For the same molecule, the growth inhibition in test [3] (setting [7]) was 99% (active); in test [3] (setting [8]), 55% (inactive); in test [3] (at 50.0 µM), 98% (active); in test [4] (setting [7]) it was 99% (active); in test [4] (setting [8]), 96% (active); in test [4] (at 50.0 µM) it was 98% (active). The growth inhibition in test [5] (setting [7]) was 100% (active); in test [5] (setting [8]), 98% (active); in test [5] (at 50.0 µM), 98.2% (active); in test [6] (setting [7]), 99% (active); in test [6] (setting [8]), 97% (active); in test [6] (at 50.0 µM), 97.6% (active).

As to `COc1ccc(CNCCc2ccc(O)c(OC)c2)cc1O`, the growth inhibition in test [1] (setting [7]) was 1% (inactive); in test [1] (setting [8]) it was 0% (inactive); in test [1] (at 50.0 µM) it was 31.4% (inactive); in test [2] (setting [7]), 1% (inactive); in test [2] (setting [8]), 3% (inactive); in test [2] (at 50.0 µM) it was -2.8% (inactive). Moreover, the growth inhibition in test [3] (setting [7]) is 4% (inactive); in test [3] (setting [8]), 7% (inactive); in test [3] (at 50.0 µM), -0.55% (inactive); in test [4] (setting [7]) it was -5% (inactive); in test [4] (setting [8]), 5% (inactive); in test [4] (at 50.0 µM) it was -6.35% (inactive). Besides, the growth inhibition was -3% (inactive) in test [5] (setting [7]); -3% (inactive) in test [5] (setting [8]); 8.7% (inactive) in test [5] (at 50.0 µM); -1% (inactive) in test [6] (setting [7]); 8% (inactive) in test [6] (setting [8]); -4.45% (inactive) in test [6] (at 50.0 µM).

With `c1ccc(C(C(=Nc2ccc(Cc3ccc(N=C(C(c4ccccc4)c4ccccc4)N4CC4)cc3)cc2)N2CC2)c2ccccc2)cc1`, the growth inhibition is 5% (inactive) in test [1] (setting [7]); 86% (active) in test [1] (setting [8]); 85.6% (active) in test [1] (at 50.0 µM); 42% (inactive) in test [2] (setting [7]); 59% (inactive) in test [2] (setting [8]); 92.5% (active) in test [2] (at 50.0 µM). Moreover, the growth inhibition in test [3] (setting [7]) is 5% (inactive); in test [3] (setting [8]), 70% (active); in test [3] (at 50.0 µM), 94.1% (active); in test [4] (setting [7]), 8% (inactive); in test [4] (setting [8]), 62% (inactive); in test [4] (at 50.0 µM) it was 77.2% (active). In addition, the growth inhibition was 5% (inactive) in test [5] (setting [7]); 87% (active) in test [5] (setting [8]); 85.8% (active) in test [5] (at 50.0 µM); 11% (inactive) in test [6] (setting [7]); 71% (active) in test [6] (setting [8]); 91.7% (active) in test [6] (at 50.0 µM).

For `COc1cc2c3c(c1)-c1c(ccc(OC)c1OC)CC3N(CCCl)CC2` (configuration not stated), the growth inhibition in test [1] (setting [7]) is 15% (inactive); in test [1] (setting [8]), 92% (active); in test [1] (at 50.0 µM), 87% (active); in test [2] (setting [7]) it was 11% (inactive); in test [2] (setting [8]), 69% (inactive); in test [2] (at 50.0 µM) it was 38.9% (inactive). Moreover, the growth inhibition in test [3] (setting [7]) is 7% (inactive); in test [3] (setting [8]), 71% (active); in test [3] (at 50.0 µM), 77.2% (active); in test [4] (setting [7]) it was 7% (inactive); in test [4] (setting [8]) it was 77% (active); in test [4] (at 50.0 µM) it was 31.8% (inactive). Also, the growth inhibition is 13% (inactive) in test [5] (setting [7]); 75% (active) in test [5] (setting [8]); 28.9% (inactive) in test [5] (at 50.0 µM); 12% (inactive) in test [6] (setting [7]); 78% (active) in test [6] (setting [8]); 86.7% (active) in test [6] (at 50.0 µM).
